Laboratory results taken from PubChem BioAssay AID2551 (National Center for Advancing Translational Sciences (NCATS), 2010).
The campaign covered roughly 310,000 compounds. About 17,000 (5.5%) were called active. Roughly 11% stayed inconclusive and do not appear here. The list comes from a sample in which actives are over-represented; it also holds similar structures and randomly drawn compounds. Values without a mark were called inactive. The call rests on the fitted dose curve; in most records, active means well fitted inhibition curve with a large enough effect; inconclusive means small, poorly fitted or top-dose-only effect, or effect the other way; inactive means no such curve, though single readings can be large or run the other way.

These compounds were tested against Nuclear receptor ROR-gamma (Mus musculus) (UniProt P51450) (assay: qHTS for inhibitors of ROR gamma transcriptional activity). Settings: Drosophila S2 Gal4-RORgamma UAS-luciferase reporter, 20 h; series mostly up to 53.6 µM; activity change, negative = inhibition: at the top concentration.
Nuclear receptor ROR-gamma (Mus musculus), sequence (P51450 whole entry, looked up, the tested form may be a part): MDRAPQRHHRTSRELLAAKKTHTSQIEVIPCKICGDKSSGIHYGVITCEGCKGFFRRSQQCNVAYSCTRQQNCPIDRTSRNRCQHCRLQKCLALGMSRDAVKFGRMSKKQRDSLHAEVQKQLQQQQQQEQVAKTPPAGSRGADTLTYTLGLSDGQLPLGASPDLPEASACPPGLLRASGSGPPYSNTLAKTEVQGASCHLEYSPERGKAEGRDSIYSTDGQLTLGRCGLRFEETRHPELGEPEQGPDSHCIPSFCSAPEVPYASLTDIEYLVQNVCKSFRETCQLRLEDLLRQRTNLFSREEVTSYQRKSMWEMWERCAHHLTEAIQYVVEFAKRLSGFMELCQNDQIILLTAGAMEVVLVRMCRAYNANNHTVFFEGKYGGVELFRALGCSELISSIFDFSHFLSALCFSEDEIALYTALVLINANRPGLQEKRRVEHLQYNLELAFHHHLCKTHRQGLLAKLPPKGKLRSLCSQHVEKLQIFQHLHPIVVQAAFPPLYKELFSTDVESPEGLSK
How it was run: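 ROR gamma transcriptional activity was tracked as Gal4-UAS luciferase output in stably transfected Drosophila Schneider cells, with compound added 1 hr before 700 uM copper sulfate induction and a 20 hr ambient-temperature incubation.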
Further: nearly all actives have a fitted effect of over 60% in size.
On the % scale 0 is the no-effect control and ±100 the full control effect; potency means the concentration at half of the fitted maximal effect.

| Structure (SMILES) | activity change, negative = inhibition | Potency |
| --- | --- | --- |
| Cc1[nH]c2ccc(S(N)(=O)=O)cc2c1C | -1.39% [at 10 µM] | – |
| COc1ccc2cc(C(=O)O)n(CC(=O)c3ccccc3)c2c1 | 10.7% | – |
| CCOC(=O)CSc1nnc(CNc2nc(-c3ccccc3)cs2)n1C | 6.34% | – |
| CCOC(=O)N1CCN(S(=O)(=O)N2CCCC(C(=O)NCCCN3CCC(C)CC3)C2)CC1 (stereo not drawn) | -6.51% | – |
| O=C(O)c1ccc2c(=O)n3c(nc2c1)/C(=C/c1ccc(OC(F)F)cc1OC(F)F)CC3 | 2.65% | – |
| Cc1cc(N2C(=O)C(O)=C(C(=O)c3ccc(C)o3)C2c2ccc(OCc3ccccc3)cc2)no1 (stereo not drawn) | -4.37% | – |
| COCCCNC(=O)Cn1cc(/C=C(\C#N)C(=O)N2CCN(c3ccccc3)CC2)c2ccccc21 | -6.89% | – |
| CCCCN(CCCC)CCCNC(=O)CN1C(=O)COc2ccc(S(=O)(=O)N3CCC(C)CC3)cc21 | -34.4% | – |
| CC(NC(=O)COc1ccc(-c2ccccc2)cc1)C1CCCO1 (stereo not drawn) | -0.806% | – |
| O=C(c1cccc(Br)c1)N1CCN(C2=NS(=O)(=O)c3ccccc32)CC1 | 24.5% | – |
| Cc1ccc(-n2[nH]c(C)c(/C=N/N3C(=O)c4cccc5cccc(c45)C3=O)c2=O)cc1 | – | 6.31 µM (active) |
| COc1ccc(C(=O)Nc2c(N)nc(SCC(=O)Nc3ccc(C(C)=O)cc3)[nH]c2=O)cc1 | -19.8% | – |
| CCC(CC)c1nnc(NC(=O)C2CCN(C(=O)c3ccco3)CC2)s1 | 35.8% | – |
| N#CC1=C(SCc2ccccc2)NC(=O)C(C#N)C12CCCC2 (stereo not drawn) | 26.7% [at 0.365 µM] | – |
| Cc1cccn2c(=O)c(C=O)c(Nc3ccc(S(N)(=O)=O)cc3)nc12 | -41.3% | – |
| Cc1cccc(COc2ccccc2/C=N/Nc2ccc([N+](=O)[O-])cc2)c1 | 17.8% | – |
| Cc1ccccc1/C=C\c1nc(O)c([N+](=O)[O-])c(=O)[nH]1 | 21.3% | – |
| COc1ccc(OC)c(-n2c(-c3ccn[nH]3)n[nH]c2=S)c1 | -4.51% | – |
| O=C(CCCCCn1c(=S)[nH]c2cc3c(cc2c1=O)OCO3)N1CCN(c2ccc(F)cc2)CC1 | – | 4.47 µM (active) |
| Cc1ccccc1N1CCN(CC(=O)NCc2ccc(Cl)cc2)CC1 | 27.3% | – |
| COC(=O)c1cc(NC(=O)c2ccco2)ccc1N1CCOCC1 | 9.85% | – |
| COc1ccc(CCn2c(-c3ccco3)nc3nc4ccccc4nc32)cc1OC | -7.43% [at 10 µM] | – |
| Cc1cccc(N2C(=O)c3ccc(C(=O)Nc4cccc(C(=O)O)c4)cc3C2=O)c1 | 1.44% | – |
| CCC(=O)Nc1nc2ccccc2n1Cc1ccccc1C | – | 2 µM (active) |
| COc1cc(/C=N/NC(=O)CNC(=O)c2ccncc2)ccc1OC(C)=O | 5.03% | – |
| COc1ccc(C(=O)Cc2cnn(-c3ccccc3)c2)c(O)c1 | 27.6% | – |

| Structure (SMILES) | activity change, negative = inhibition | Potency |
| --- | --- | --- |
| COc1cccc(NC(=O)c2ccccc2N(Cc2ccccc2)S(C)(=O)=O)c1 | 1.83% | – |
| COc1ccc(C(C(=O)NC(C)(C)C)N(Cc2ccc(F)cc2)C(=O)CCC(=O)Nc2cc(C)on2)cc1 (stereo not drawn) | 21.9% | – |
| CCOC(=O)c1c(C)c(C(=O)NCCc2ccc(S(N)(=O)=O)cc2)c(C)n1CC | -16.7% | – |
| COc1cc(C(=S)N2CCOCC2)cc(OC)c1OC(=O)c1ccc([N+](=O)[O-])cc1[N+](=O)[O-] | -8.5% [at 1.91 µM] | – |
| O=C(CCl)NNc1cccc(Cl)n1 | 30% | – |
| Cc1cc(C)cc(C(=O)NCCN2CCOCC2)c1 | -10.6% | – |
| COc1ccc(CNC(=O)c2c[nH]c3c(OC)cc(OC)cc3c2=O)cc1 | 8.69% | – |
| CCc1cccc(C)c1NS(=O)(=O)c1cc(Br)cnc1N | -4.25% | – |
| Cc1ccc(SCCC(=O)NCc2ccccn2)cc1 | – | 8.91 µM (active) |
| O=C(Cc1c[nH]c2ccccc12)N/N=C/c1cccc(F)c1 | 48.8% | – |
| COc1ccc(NC(=O)CSc2ccc(-c3ccco3)nn2)c(OC)c1 | 13% | – |
| c1ccc(-c2nnc3n2NC(c2ccc4c(c2)OCO4)S3)cc1 (stereo not drawn) | – | 7.94 µM (active) |
| O=C(NNC(=S)Nc1ccc(F)cc1)[C@H]1C[C@@H]1c1ccccc1 | -42.6% | – |
| COc1cc(OC)cc(C(=O)Nc2ccc(-c3nc4ccccc4o3)c(O)c2)c1 | – | 11.2 µM (active) |
| O=c1ccc2cc(S(=O)(=O)NCCCc3ccccc3)ccc2[nH]1 | -6.85% | – |
| Cc1ccc(S(=O)(=O)N(CCCN(C)C)Cc2ccc3c(c2)OCO3)cc1 | 0.598% | – |
| Cc1cc(C)c2nc(N(CCN(C)C)C(=O)/C=C/c3cccs3)sc2c1 | -0.19% | – |
| CC1CN(C(=S)Nc2ccc(Br)cc2Cl)CC(C)O1 (stereo not drawn) | – | 12.6 µM (active) |
| Cn1c(=O)c2c(SCC(=O)NCC3CCCO3)nc(CC(C)(C)C)nc2n(C)c1=O (stereo not drawn) | 1.36% | – |
| CSc1ccc(/C=N\NC(=O)COc2ccc(Cl)cc2Br)cc1 | -30.3% | – |
| Cc1cnc(NC(=O)c2ccccn2)s1 | – | 0.794 µM (active) |
| Cc1ccc2[nH]c(C)c(CCNC(=O)NC3CCCCC3)c2c1 | 25.9% | – |
| COc1ccc(-c2cc3n(n2)CCc2nc4ccccc4n2-3)cc1 | 23% | – |
| C=C1C(=CC=C2CCC[C@@]3(C)[C@@H]2CC[C@H]3[C@H](C)CCCC(C)C)C[C@@H](O)C[C@@H]1O | – | 12.6 µM (active) |
| Cc1nc(COc2cc3oc(=O)cc(C)c3cc2Cl)cs1 | -0.324% | – |
| CC(C)c1ccc(S(=O)(=O)NC2CCCC2)cc1 | 24.5% | – |

| Structure (SMILES) | activity change, negative = inhibition | Potency |
| --- | --- | --- |
| COc1ccc(/C=C(/NC(=O)c2ccc(C)cc2)c2nc3ccccc3[nH]2)cc1OC | 16.7% | – |
| CCC(C)(C)n1nnnc1C(c1ccc(OC)c(OC)c1)N1CCN(C(=O)c2ccco2)CC1 (stereo not drawn) | -1.65% | – |
| CCn1c(=S)sc2c(=O)n(CC(=O)Nc3ccc(OC)cc3)c(C)nc21 | -10.3% | – |
| COc1ccc(C2=Nc3cc(C)ccc3OC2)cc1 | – | 10 µM (active) |
| COC(=O)c1ccc(S(=O)(=O)N2CCc3ccccc3C2)cc1 | 5.76% | – |
| COc1ccc(NC(=O)Nc2cccc3cccnc23)cc1 | 2.2% | – |
| O=C(NCc1cccc(Cl)c1)C1CCN(c2nnc(N3CCCC3=O)s2)CC1 | 11% | – |
| CCN1CCCC1CNC(=O)c1cc2c(=O)n(C)c3ccccc3c2n1C (stereo not drawn) | – | 3.98 µM (active) |
| Cc1ccc(Cl)cc1NC(=S)N(CCN(C)C)Cc1cccs1 | – | 11.2 µM (active) |
| O=C(NN=C1CCC(=NNC(=O)c2cccnc2)CC1)c1cccnc1 | -37.9% | – |
| Fc1ccc(Br)cc1/C=N/n1cnnc1 | -8.64% | – |
| CCc1nnc(NS(=O)(=O)c2ccc(NC(=S)NC(=O)/C=C/c3cccs3)cc2)s1 | – | inactive |
| CN(C)Cc1c(C(=O)N/N=C/c2ccccc2OCc2ccc(F)cc2)nnn1-c1nonc1N | -4.75% | – |
| CCOC(=O)C1=C(C)Nc2nc3ccccc3n2C1c1cccs1 (stereo not drawn) | – | 5.62 µM (active) |
| O=C(Cc1ccc2c(c1)CCCC2)Nc1ccccc1Cl | 8.31% | – |
| O=C(Nc1nnc(-c2ccc(Cl)cc2)o1)c1ccccc1Br | – | 2.51 µM (active) |
| S=C(Nc1cccc(Cl)c1)Nc1ccc2cn[nH]c2c1 | 3.96% | – |
| C=CCn1c(=S)sc2c(=O)[nH]c(C)nc21 | 6.04% | – |
| O=C(O)/C=C/c1ccc2c(c1)OCCO2 | -3.92% | – |
| Cc1ccc(/C=N/NC(=S)Nc2cccc(S(=O)(=O)N(C)C)c2)o1 | – | 1.26 µM (active) |
| CCOC(=O)c1cc(C)nc(S(C)(=O)=O)c1C#N | – | 8.91 µM (active) |
| COc1cccc(NC(=O)c2nn(-c3ccc(OC)cc3OC)c(=O)c3ccccc23)c1 | -10.3% | – |
| O=C(/C=C/c1ccco1)NC(=S)N1CCCCC1 | – | 3.98 µM (active) |
| O=C(NCCc1ccc(Cl)cc1)c1cccc(N2CCCC2=O)c1 | 41.2% | – |
| Cc1cc(SCC(=O)NCCN2C(=O)CSC2=O)nc2ccccc12 | – | 11.2 µM (active) |
| Cc1ccc(NC(=O)Cn2nnc(C(=O)NCc3ccco3)c2N)c(C)c1 | -22.2% | – |

| Structure (SMILES) | activity change, negative = inhibition | Potency |
| --- | --- | --- |
| COc1ccc2ccccc2c1/C=N/NC(=O)c1cc(C)[nH]n1 | -11.2% | – |
| CCCc1[nH]nc2c1C(c1ccc(OC(=O)c3ccco3)cc1)C(C#N)=C(N)O2 (stereo not drawn) | -14.4% | – |
| O=C(NCCCn1ccnc1)c1ccccc1F | -8.55% | – |
| COc1ccc(C(=O)COC(=O)CNC(=O)c2cccs2)cc1Br | -7.43% | – |
| CCCn1c(C(Cc2ccccc2)NC(=O)COC)nc2ccccc21 (stereo not drawn) | -6.17% | – |
| O=C(Nc1nnc(-c2ccc(F)cc2)s1)c1c(F)cccc1Cl | -37.9% | – |
| O=C(N[C@@H](Cc1ccccc1)C(=O)OCc1ccccc1)c1nc[nH]c1C(=O)N[C@@H](Cc1ccccc1)C(=O)OCc1ccccc1 | – | 10 µM (active) |
| CCOC(=O)N1CCN(Cc2nc(N)nc(Nc3ccc(C)cc3)n2)CC1 | -14.9% | – |
| COc1cc(NC(=O)CN2C(=O)NC(C)(c3ccc(OC(F)F)cc3)C2=O)cc(OC)c1OC (stereo not drawn) | 44% | – |
| COCCNC(=O)C(c1ccc(C)cc1)N(C(=O)CCC(=O)Nc1ccccn1)c1cccc(C)c1 (stereo not drawn) | 2.25% | – |
| CCC1=Nc2cc(C(=O)NCCN3CCCC3)ccc2Sc2ccc(C)cc21 | 2.84% | – |
| CCCc1nc(SCC(=O)Nc2ccc(S(=O)(=O)N(C)C)cc2)c2ccccc2n1 | 7.51% [at 10 µM] | – |
| CCCN1C2CCCC1CC(NC(=O)c1cccc(OC)c1)C2 (stereo not drawn) | -2.82% | – |
| CCC(=O)Nc1ccc(C(=O)Nc2cc(C)on2)cc1 | -13.3% | – |
| CC1CCCCC1NC(=O)/C(C#N)=C/C=C/c1ccccc1[N+](=O)[O-] (stereo not drawn) | – | 8.91 µM (active) |
| CC(=O)c1cccc(NC(=O)COc2ccc(S(=O)(=O)N3CCOCC3)cc2)c1 | 4.94% | – |
| COc1ccc(CNc2nccs2)cc1 | -17.8% | – |
| CCOc1ccc(N(CC(=O)NCCc2ccc(F)cc2)S(=O)(=O)c2ccccc2)cc1 | 14.9% | – |
| Cc1ccccc1NC(=O)CCOc1ccccc1 | 18.4% | – |
| COc1ccc(S(=O)(=O)NCC(=O)NC2CC2)cc1OC | 3.62% | – |
| CCN1CCN(C(=O)C2CCCN(S(=O)(=O)c3ccc(OC)c(OC)c3)C2)CC1 (stereo not drawn) | -7.37% | – |
| NS(=O)(=O)c1ccc2nc(NC(=O)CS(=O)(=O)c3ccc(F)cc3)sc2c1 | 12.4% | – |
| Cc1cccc(/C=N/NC(=O)CNc2cccc3ccccc23)n1 | – | 14.1 µM (active) |
| Cc1cc(/C=N/NC(=O)CC2(C)OCCO2)c(C)n1-c1ccc(Cl)c(Cl)c1 | – | 17.8 µM (active) |
| Cc1ccccc1CNC(=O)CCC(=O)N1Cc2ccccc2Oc2ncccc21 | 4.13% | – |
